S-ASM inh – human S-ASM enzyme inhibition. P17405. placental ASM, HMU-PC fluorogenic substrate, 60 min. Potency, µM (top dose mostly 57.5 µM), actives largely listed as inhibitors. 0.006% of 340,000 active. AID 504937
Target sequence (P17405 47-631 limits assumed): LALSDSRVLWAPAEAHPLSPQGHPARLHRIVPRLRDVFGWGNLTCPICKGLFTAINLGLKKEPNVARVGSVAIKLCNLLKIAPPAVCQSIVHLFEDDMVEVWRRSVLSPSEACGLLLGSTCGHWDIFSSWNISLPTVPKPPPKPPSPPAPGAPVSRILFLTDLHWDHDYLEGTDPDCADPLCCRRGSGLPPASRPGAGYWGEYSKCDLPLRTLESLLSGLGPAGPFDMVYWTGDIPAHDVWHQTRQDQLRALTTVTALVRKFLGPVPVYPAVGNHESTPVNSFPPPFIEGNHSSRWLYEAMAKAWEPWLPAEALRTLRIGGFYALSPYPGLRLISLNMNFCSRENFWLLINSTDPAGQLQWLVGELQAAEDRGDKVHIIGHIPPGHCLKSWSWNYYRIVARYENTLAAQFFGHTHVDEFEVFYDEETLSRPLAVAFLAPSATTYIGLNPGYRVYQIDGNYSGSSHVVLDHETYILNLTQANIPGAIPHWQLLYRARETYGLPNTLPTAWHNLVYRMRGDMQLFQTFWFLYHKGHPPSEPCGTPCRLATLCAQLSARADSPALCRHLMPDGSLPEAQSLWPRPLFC
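qHTS format. ASM enzyme prepared from human placenta hydrolyses the fluorogenic substrate HMU-PC0 (9 uM final) over 60 min at 37 °C after a 10 min compound preincubation.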
TGFb SMAD3 inh – TGF-b pathway inhibition; AID 588855; HepG2 CAGA-GFP TGF-b/SMAD3 reporter, GFP fluorescence, 18 h; TGF-beta stimulated, 500 pg/mL final; 1.2% of 410,000 active; Potency, µM (titrated, usually from 46.1 µM), hits mostly inhibitors; note: nearly all actives have a fitted effect of over 65% in size
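HEPG2 CAGA-GFP cells (1000/well, DMEM with 1% FBS) were pre-incubated 2 h at 37 degrees C, given compound by pin tool, then stimulated with TGF-beta at 500 pg/mL final for 18 h before per-cell GFP fluorescence imaging.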
DT40 TDP1 CPT – growth inhibition of DT40 Tdp1-/-;hTDP1 cells with camptothecin (screen for TDP1 inhibitors); chicken DT40 Tdp1-/-;hTDP1 cells + 20 nM CPT, ATP luminescence, 48 h; Potency, µM (titrated, usually from 46.2 µM), most hits filed as inhibitors; 12% of 420,000 active; AID 686979; note: nearly all actives have a fitted effect of over 55% in size
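Chicken DT40 Tdp1-/- cells stably complemented with human TDP1 were seeded at 400 cells/well in medium containing 20 nM camptothecin, exposed to pin-transferred compounds, and grown at 37 °C for at least 48 hr. Viability was read as ATP luminescence.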
IL1B secr inh – inhibitors of inflammasome signaling (IL-1 beta secretion); THP-1 LPS/ATP IL-1B secretion, AlphaLISA, 16 h; active compounds read low; activity change, % at 57.5 µM; 4.7% of 360,000 active; AID 743279; in the data active = activity change below about -50%; inconclusive = mostly about -30% to -49%
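Secreted IL-1B measured by AlphaLISA bead assay after 16 h compound exposure of THP-1 cells; compounds (final up to 57.5 uM) added 1 h before LPS (250 ng/mL) and ATP (1.25 mM) stimulation; lower signal means less secretion.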
DT40 TDP1 no CPT – qHTS for Inhibitors of human tyrosyl-DNA phosphodiesterase 1 (TDP1): qHTS in cells in absence of CPT | DT40 Tdp1-/- hTDP1 cells, no CPT, ATP luminescence, 48 h | Potency, µM (series often up to 46.2 µM), hits mostly inhibitors | 15% of 420,000 active; note: nearly all actives have a fitted effect of over 55% in size
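A cellular qHTS used chicken DT40 cells lacking endogenous Tdp1 but carrying stably transfected human TDP1. Compounds were applied without camptothecin, and cell growth kinetics were judged by ATP-dependent luminescence after ≥48 hr.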
HepG2 viability – counter-screen for TGF-b inhibitors: cytotoxicity in HepG2 cells; AID 588856; Potency, µM (series often up to 46.1 µM), actives largely listed as cytotoxic; 0.76% of 410,000 active; HepG2 CAGA-GFP viability, ATP luminescence, 18 h
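CellTiter-Glo luminescence gave cytotoxicity after 18 hours at 37 degrees C. The cells were HepG2 CAGA-GFP in 1% FBS DMEM, stimulated with 500 pg/mL TGF-beta after compound addition. %Activity was normalised to no-cell wells (complete cell-killing) and DMSO (no toxicity), and curves were fitted and classified.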
A number is an active result; i = inactive; ? = inconclusive; nt = no result given; ! = a repeat was not active. Only some compounds are listed: those with a hit (about 19% of all), similar ones and a draw of the others. Unless noted, calls come from the whole dose curve; as a rule, active = well fitted curve in the direction sought with a large enough effect; inconclusive = small, poorly fitted or top-dose-only effect, or another doubt; inactive = no such curve, though single readings can be large; an effect the other way counts as inactive or inconclusive.

SMILES | S-ASM inh | TGFb SMAD3 inh | DT40 TDP1 CPT | IL1B secr inh | DT40 TDP1 no CPT | HepG2 viability
O=C(Nc1ccncc1)c1cc(-c2cccc(Br)c2)nc2ccccc12 | i | i | ? | -78 | ? | i
CCN(C(=O)CSc1nc2ccccc2c(=O)n1-c1cccc(C)c1)C1CCS(=O)(=O)C1 (stereo unspecified) | i | ? | 16.4µM | i | ? | i
CN(Cc1ccccc1)C(=O)C1CCN(S(=O)(=O)c2cccc3nsnc23)CC1 | i | i | ? | i | ? | i
COc1ccc(Cl)cc1NC(=O)CCCN1C(=O)C(c2ccccc2)Oc2cccnc21 (stereo unspecified) | nt | i | 18µM | nt | 23µM | i
O=C(Nc1nnc(S(=O)(=O)N2CCCc3ccccc32)s1)c1ccccc1 | nt | ? | ? | nt | ? | i
O=c1cc(NCCO)c2ccccc2o1 | i | i | i | i | i | i
CCCC1=C(C(=O)OCC)C(/C=C/c2ccccc2)n2ncnc2N1 (stereo unspecified) | i | i | 16µM | i | 13µM | i
CN(c1ccccc1)S(=O)(=O)c1ccc(Cl)c(C(=O)NCc2ccccc2CN2CCCC2)c1 | i | i | ? | ? | 23µM | i
CCCCN1C(=O)C(=O)N(CC(=O)c2ccc3c(c2)OCO3)C1=O | i | i | i | i | i | i
COc1ccc(/C=N/Nc2nc(Nc3ccccc3)nc(N3CCCCC3)n2)c(OC)c1 | i | i | ? | i | 21µM | i
C#CCOCCOCCOCCNc1nc(N2CCN(C(=O)[C@H]([C@@H](C)CC)n3cc([C@@H](N)Cc4ccc(O)cc4)nn3)CC2)nc(N2CCN(C(=O)[C@H](Cc3cc4ccccc4[nH]3)n3cc([C@@H](N)CC(C)C)nn3)CC2)n1 | i | ? | 23µM | i | ? | i
NC(=O)c1cc(S(=O)(=O)N2CCCC2)ccc1OCCOc1ccccc1F | i | i | i | i | i | i
CCCn1nnc(NC(=S)NC(=O)c2ccc(-c3ccc(Br)cc3)o2)n1 | i | ? | ? | i | ? | i
O=C(O)c1ccc2c(c1)N(Cc1ccccc1)C(=O)c1ccccc1S2=O (stereo unspecified) | i | i | ? | i | i | i
COc1cccc(C2=NOC(C(=O)NCc3cccs3)C2)c1 (stereo unspecified) | i | i | 20.6µM | i | 14.6µM | i
C/C(=N/Nc1ccc(C(=O)c2c(C)cc3ccccn23)cc1[N+](=O)[O-])c1ccc(O)cc1 | ? | i | 18µM | i | ? | i
O=C(Nc1cccc(F)c1)NC1CCN(Cc2ccccc2)CC1 | i | i | i | i | ? | i
O=c1cc(O)c2c([nH]1)CCC2 | nt | i | i | nt | i | i
Cn1c(CCNS(=O)(=O)c2ccccc2)nc2cc([N+](=O)[O-])ccc21 | i | i | ? | i | i | i
CC(=O)CCC1C2C(O)C(C(C)C)C(OC(=O)/C=C/c3ccccc3)CC12C (stereo unspecified) | i | ? | 18.4µM | i | 25.9µM | i
Cc1ccc(S(=O)(=O)Oc2cccc(N3C(=O)C4CC=CCC4C3=O)c2)cc1 (stereo unspecified) | i | i | 16µM | i | ? | i
O=C(CNCCc1ccccc1)Nc1ccc(C(=O)N2CCCCC2)cc1 | i | i | ? | i | i | i
Cc1ccc(CNC(=O)CN2CCN(Cc3ccc(F)cc3Cl)C2=O)cc1 | nt | ? | i | nt | i | i
COc1ccc(-c2nn(-c3ccccc3)cc2CNC[C@H]2O[C@@H](n3cnc4c(=O)[nH]c(N)nc43)[C@H](O)[C@@H]2O)cc1 | nt | ? | i | i | i | i
O=C(C[C@@H]1C/C=C\CCC(=O)OC[C@@H]2CCCN2C1=O)N[C@@H](CO)Cc1ccccc1 | i | i | i | i | i | i
Cc1ccccc1-c1nn(-c2ccccc2)cc1C(=O)NCC(c1ccco1)N1CCCC1 (stereo unspecified) | i | i | 20.6µM | ? | 18.4µM | i
CC1CCCC(C)N1S(=O)(=O)c1ccc(Cl)cc1 (stereo unspecified) | i | i | i | i | ? | i
CCOc1ccc(-n2c(C)nc3cc(C(=O)NCCC4=CCCCC4)ccc32)cc1 | nt | 18µM | 18µM | nt | 16µM | i
COc1cc2c(cc1OC)-c1cc(Nc3ccc(F)cc3)nc(=O)n1CC2 | i | i | ? | -51 | ? | i
COc1ccc(OC)c(/C=C/c2c3ccccc3cc[n+]2C)c1 | nt | i | 2.24µM | nt | 1.41µM | i

Screening data from PubChem BioAssay.
